According to PubChem BioAssay (NCATS):
Values joined by “and” are separate entries in the source; they are usually repeats but may differ in a detail not shown here. Identical values can stand only once. Records with an inconclusive call do not appear. Values without a mark were called inactive. Active and inactive are the calls of the source. The call rests on the fitted dose curve; in most records, active means well fitted cell-killing curve with a large enough effect; inconclusive means small, poorly fitted or top-dose-only effect; inactive means flat fitted curve, though single readings scatter.

Assay: Cell Viability - LYMP2-014 (AID 983); further: nearly all actives have a fitted effect of over 50% in size;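 on activity change, negative = cytotoxicity: plate controls were DMSO only for no effect and 92 µM tetraoctylammonium bromide for full effect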
Details: LYMP2-014 lymphoblastoid cells, viability qHTS; series mostly up to 92.2 µM; activity change, negative = cytotoxicity: at the top concentration
From the text: NIH Chemical Genomics Center [NCGC]
NIH Molecular Libraries Screening Centers Network [MLSCN]
National Institutes of Environmental Health Sciences [NIEHS]
National Toxicology Program [NTP]
We have developed a 1536-well cell-based assay for quantitative high throughput screening (qHTS) against a number of cell lines to determine in vitro cytotoxicity of small molecules. This particular assay uses a human lymphoblastoid cell line (LYMP2-014) purchased from Coriell Institute for Medical Research.
NCGC Assay Protocol Summary:
The CellTiter-Glo luminescent cell viability assay (Promega) is a homogeneous method to measure the number of viable cells in culture. The end point readout of this assay is based on quantitation of intracellular ATP, an indicator of metabolic activity, using the luciferase reaction. Luciferase catalyzes the oxidation of beetle Luciferin to oxyluciferin and light in the presence of ATP. The luminescent signal is proportional to amount of ATP present.
Using the CellTiter-Glo luminescent cell viability assay, the amount of cellular ATP was measured in the lymphoblastoid cell line with complete culture medium following compound treatment for 24 hours. The assay was performed in opaque white Kalypsys 1536-well plates. In the screen, tetraoctylammonium bromide was used as positive control. Library compounds were measured for their ability to cause acute toxicity in the cell line, as reflected by a decrease in intracellular ATP levels, in a concentration-dependent manner. […] AC50 values were determined from concentration-response data modeled with the standard Hill equation.
qHTS protocol for CellTiter Glo lymphoblastoid cellular assay
[Step] [Parameter] [Value] [Description]
1. Reagent; 5 uL; 2500 lymphoblastoid cells/well
2. Time; 5 hr; 37 C incubation
4. Controls; 23 nL; Tetraoctylammonium bromide 6.4pM to 92 uM
5. Time; 24 hr; 37 C incubation
6. Reagent; 5 uL; CellTiter Glo reagent
7. Time; 30 min; Room Temperature
8. Detection; Luminescence; Viewlux plate reader
Keywords: cell viability, cytotoxicity, lymphoblastoid cell line, luminescence, NTPHTS, NTPHTS_NCGC, NIEHS, DSSTox, MLSMR, MLSCN, NIH Roadmap, qHTS, NCGC
Potency means the concentration at half of the fitted maximal effect.

Compound | Potency | activity change, negative = cytotoxicity [%]
N[C@@H](Cc1ccc(N(CCCl)CCCl)cc1)C(=O)O | 31.6 µM (active) | 
OCCOc1ccccc1 |  | -10.7
CCCC(C)(COC(N)=O)COC(=O)NC(C)C (stereo not given) |  | -4.74
Oc1cccc2cccnc12 | 15.8 µM (active) and 12.6 µM (active) | 
Oc1ccc(Cl)cc1Cc1ccccc1 |  | -3.03
CNCC(O)c1ccc(O)cc1 (stereo not given) |  | -4.04
CCOP(=S)(OCC)Oc1cc(C)nc(C(C)C)n1 |  | 2.76
c1ccc2c(c1)Nc1ccccc1S2 |  | -0.934
Oc1ccccc1-c1ccccc1 |  | -1.9
NCC(O)c1ccc(O)cc1 (stereo not given) |  | 2.35
